Assay results published in PubChem BioAssay (NCI).
Compounds without any hit were thinned out: in the full panel of roughly 83,000, 20% have a hit.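 96-well plates, one dose, 48 hours. Percent growth reported; active if below 10.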 Activity calls are given as the source filed them.

Key:
Experiment in all cases: NCI-60 one-dose screen, 48 h (100 = growth as untreated, 0 = no growth, -100 = all killed)
Conditions in all cases: 10 µM unless noted
[1] = tested on: HCT-15 colon
[2] = tested on: HT29 colon
[3] = tested on: SNB-75 CNS
[4] = tested on: SNB-19 CNS
[5] = tested on: U251 CNS
[6] = tested on: PC-3 prostate
[7] = tested on: SK-MEL-5 melanoma
[8] = tested on: UACC-62 melanoma
[9] = tested on: LOX IMVI melanoma
[10] = tested on: SK-MEL-28 melanoma
[11] = tested on: SK-MEL-2 melanoma
[12] = tested on: EKVX NSCLC
[13] = tested on: SN12C renal
[14] = tested on: UO-31 renal
[15] = tested on: TK-10 renal
[16] = tested on: ACHN renal
[17] = tested on: CAKI-1 renal
[18] = tested on: A498 renal
[19] = tested on: MOLT-4 leukemia
[20] = tested on: CCRF-CEM leukemia

Measured: growth

CCCCCCCCCCCCCCCC1=NCCN1
active: [1] 0.909% | [2] 4.17% | [9] 1.64% | [13] -51.6% | [19] -27.3%
inactive: [3] 82.7% | [4] 24.8% | [5] 16.1% | [6] 47.6% | [7] 80.6% | [8] 76.1% | [10] 80.7% | [11] 96% | [12] 85.2% | [14] 64.5% | [15] 102% | [16] 71.2% | [17] 81.3% | [18] 65.5%

CSC1=N/C(=C\c2cccc(OCc3ccc(Cl)cc3)c2)C(=O)N1
inactive: [1] 81.4% | [2] 76.7% | [3] 82.5% | [4] 90.4% | [5] 84.5% | [6] 76% | [7] 77.7% | [8] 70.4% | [9] 84.2% | [10] 100% | [11] 87.9% | [12] 75.5% | [13] 80.9% | [14] 67.2% | [16] 87.1% | [17] 80.6% | [18] 62.1% | [20] 98.3% | [19] 90.5%

O=S(=O)(Cc1ccc(Cl)cc1Cl)c1ccc(Cl)cc1
inactive: [1] 31.8% | [3] 18.8% | [4] 44% | [5] 25.8% | [6] 31.1% | [7] 39.8% | [8] 44.6% | [9] 15.7% | [10] 65.9% | [11] 31.1% | [12] 63.4% | [13] 49.4% | [14] 46.2% | [16] 55.7% | [17] 38.1% | [18] 42.5% | [20] 10.8% | [19] 33.3%
active: [2] 9.72%

S=C(Nc1ccc(Cl)cc1)Nc1ccc(Cl)cc1 (tested in a mixture with another compound)
inactive: [3] 16.8% | [4] 24.7% | [8] 13.8% | [10] 25.8% | [13] 11.1% | [19] 15.3%
active: [1] 9.22% | [2] 1.05% | [5] -36.6% | [6] 3.81% | [7] -61.3% | [9] 5.65% | [11] -32.7% | [12] -4.98% | [14] -5.47% | [15] 1.45% | [16] 3.54% | [17] -20.3% | [18] -8.63%

CC[C@H](C)[C@H](N)C(=O)O
inactive: [1] 107% | [2] 109% | [3] 99.1% | [4] 105% | [5] 107% | [6] 99.1% | [7] 101% | [8] 102% | [9] 98.7% | [10] 109% | [11] 109% | [12] 107% | [13] 101% | [14] 83.9% | [15] 121% | [16] 103% | [17] 95.6% | [18] 91% | [19] 116%

CCOc1cc(/C=N\NC(=O)C[N+](C)(C)C)ccc1O
inactive: [1] 103% | [2] 105% | [3] 106% | [4] 117% | [5] 105% | [6] 99.6% | [7] 105% | [8] 111% | [9] 103% | [10] 117% | [11] 115% | [12] 98.7% | [13] 109% | [14] 113% | [16] 103% | [17] 95.9% | [18] 115% | [20] 98.5% | [19] 28.5%

OC(CCCCCCCCC(O)CN1CCc2ccccc2C1)CN1CCc2ccccc2C1 (stereo not drawn)
inactive: [1] 95.1% | [2] 114% | [3] 95.4% | [4] 105% | [5] 101% | [6] 98.9% | [7] 95.2% | [8] 101% | [9] 96.4% | [10] 108% | [11] 111% | [12] 89.5% | [13] 105% | [14] 86.1% | [15] 103% | [16] 110% | [17] 92.6% | [18] 107% | [19] 110%

COC(=O)c1ccc2c(c1)nc(-c1cc3ccccc3[nH]c1=O)n2-c1cc(C(C)(C)C)[nH]n1
inactive: [1] 78.2% | [3] 101% | [4] 35% | [5] 39.7% | [6] 53% | [7] 74.9% | [8] 51.2% | [9] 11.2% | [10] 84.1% | [11] 55.9% | [12] 85.6% | [13] 57.3% | [14] 29.1% | [16] 78.5% | [17] 67.9% | [18] 59.6% | [20] 30.3% | [19] 18.1%
active: [2] 7.39%

NC(=S)N1N=C(c2ccc(Cl)cc2)CC1c1cc2ccccc2[nH]c1=O (stereo not drawn)
inactive: [1] 104% | [2] 95.3% | [3] 106% | [4] 101% | [5] 107% | [6] 87.5% | [7] 107% | [8] 97.7% | [9] 105% | [10] 115% | [11] 103% | [12] 109% | [13] 104% | [14] 82.7% | [15] 109% | [16] 107% | [17] 114% | [18] 89.5% | [19] 72.5%

O=C1CCCN1C1CCN2CCCc3cccc1c32 (stereo not drawn)
inactive: [1] 102% | [2] 94.4% | [3] 105% | [4] 100% | [5] 103% | [6] 91.3% | [7] 110% | [8] 93.6% | [9] 101% | [10] 115% | [11] 102% | [12] 102% | [13] 104% | [14] 81.3% | [15] 103% | [16] 106% | [17] 105% | [18] 99.2% | [19] 78.9%

CC(=O)c1ccc(N2C(=O)c3ccc(Oc4ccccc4)cc3C2=O)cc1
inactive: [1] 111% | [2] 104% | [3] 108% | [4] 105% | [5] 108% | [6] 91.2% | [7] 103% | [8] 98.9% | [9] 103% | [10] 111% | [11] 110% | [12] 94.1% | [13] 98.4% | [14] 92.5% | [16] 107% | [17] 101% | [18] 91.5% | [20] 134% | [19] 115%

CS(=O)(=O)c1ccc(C(=O)N/N=C/c2ccccc2O)cc1
active: [19] 9.19%
inactive: [1] 18% | [2] 43.6% | [3] 77.8% | [4] 45.4% | [5] 27.8% | [6] 54.3% | [7] 32.2% | [8] 16.4% | [9] 21.4% | [10] 55.9% | [11] 40% | [12] 25.8% | [13] 58.7% | [14] 18% | [16] 28.3% | [17] 34.9% | [18] 75.2% | [20] 15.3%

CC(=O)NC1C(O[C@H]2C[C@H]3[C@@H]4CC=C5C[C@@H](O)CC[C@]5(C)[C@H]4CC[C@]3(C)[C@H]2[C@H](C)C(=O)CCC(C)C)OCC(O)C1O (stereo partly drawn)
active: [8] -20.3% | [10] -14.3% | [11] -15.9% | [14] 1.5% | [18] -20.3% | [19] -8.22%
inactive: [1] 30.5% | [2] 36.8% | [3] 37.8% | [4] 57.5% | [5] 28% | [6] 26.5% | [7] 24.8% | [9] 27.2% | [12] 46.3% | [13] 89.6% | [16] 44.3% | [17] 30.2% | [20] 11.5%

CC(C)CC(=O)C(CCc1ccccn1)C(C)C (stereo not drawn)
inactive: [1] 101% | [2] 98.3% | [3] 111% | [4] 108% | [5] 107% | [6] 99.7% | [7] 103% | [8] 103% | [9] 96.5% | [10] 109% | [11] 103% | [12] 99.4% | [13] 107% | [14] 103% | [16] 101% | [17] 79% | [18] 91.8% | [20] 97.2% | [19] 108%

C=CC(=O)N1CN(C(=O)C=C)CN(C(=O)C=C)C1
active: [1] 3.65% | [17] 3.54%
inactive: [2] 26.2% | [3] 60% | [4] 107% | [5] 88.9% | [6] 90.8% | [7] 71.5% | [8] 74.3% | [9] 71.4% | [10] 72.7% | [11] 110% | [12] 108% | [13] 95.2% | [14] 55.2% | [16] 22.4% | [18] 106% | [20] 10.1% | [19] 23.4%

CCN(CC)CC(=O)Nc1c(C)ccc(N)c1C
inactive: [1] 97.1% | [2] 91.7% | [3] 91.7% | [4] 100% | [5] 96.1% | [6] 97.5% | [7] 99.6% | [8] 97.6% | [9] 96.4% | [10] 107% | [11] 99.4% | [12] 96.5% | [13] 99.4% | [14] 86.2% | [15] 100% | [16] 112% | [17] 102% | [20] 112% | [19] 115%

Cc1ccc(NC(=O)c2cc(NCc3cc(O)ccc3O)ccc2O)cc1
inactive: [1] 86.3% | [2] 82.9% | [3] 97.8% | [4] 99.8% | [5] 95.4% | [6] 74% | [7] 88.6% | [8] 81.9% | [9] 94.7% | [10] 108% | [11] 82.8% | [12] 98.7% | [13] 86.1% | [14] 58% | [15] 102% | [16] 100% | [17] 107% | [20] 26.4% | [19] 69.7%
